Screening data: PubChem BioAssay, National Center for Advancing Translational Sciences (NCATS)
The full list was thinned out, with hits kept by preference.
Pf Dd2 inh = inhibitors of Plasmodium falciparum Dd2 growth; P. falciparum Dd2 growth, SYBR Green, 72 h; Potency, µM (titrated, usually from 28.9 µM), without a hit: top-dose activity, negative = inhibition, usual class: inhibitors; 120,000 tested, 4.3% active; active = well fitted inhibition curve with a large enough effect;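 also: plate controls were DMSO vehicle for no effect and reference drug for full effect; nearly all actives have a fitted effect of over 65% in size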
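Readout: SYBR Green fluorescence, 485 nm excitation, 535 nm emission, after ~16 h lysis at 37C. Before that, Dd2-infected red cells (2.5% hematocrit) grew 72 h with compound, 29 uM top final concentration.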
* marks the source's active call; other numbers are inactive results; i = inactive; [ ] = dose if it differs, or a comment. Potency is read from the fitted curve at half-maximal effect.

SMILES	Pf Dd2 inh
CCc1nc2c(c(-c3ccc(Cl)cc3)n1)CCN([S+](=O)([O-])c1cccc(OC)c1)CC2	12.6µM*
c1ccc(CCCN[C@H]2CO[C@H]3[C@@H]2OC[C@@H]3n2cc(-c3ccccc3)nn2)cc1	-15.1%[44.1 µM]
CCCCNC(=O)CSC1=Nc2ccccc2C2=NC(CCC(=O)NCc3ccccc3OC)C(=O)N12 (stereo unspecified)	-14.5%
O=C1N(CCc2ccccc2)CCOC12CCN(Cc1ccc(F)c(Cl)c1)CC2	-9.9%[44.1 µM]
O=C1N(C2CCCCC2)C[C@H]2CN(S(=O)(=O)c3ccc(F)cc3)CCN12	i
CC(C)CNC(=O)Cc1c[nH]c2ncc(-c3cnn(C)c3)cc12	i
COCCCNC(=O)CSC1=Nc2ccccc2C2=NC(CCC(=O)NCc3ccccc3OC)C(=O)N12 (stereo unspecified)	i
O=C(NCCc1ccc(Cl)cc1)C1CCc2nnc(-c3ccc(Cl)nc3)n21 (stereo unspecified)	3.98µM*
Cc1sc2c(c1C)c(=O)n(-c1ccc(Cl)cc1)c(=O)n2Cc1cc(=O)n2ccccc2n1	i
O=C(Nc1cccc(F)c1)[C@@H]1C[C@@H](c2ccc(F)cc2)N([S+](=O)([O-])c2ccccc2)C1	-26.5%
Cc1noc(C)c1-c1cc2c(c(-c3cccnc3)c1)C(=O)N(C)C2	-13.5%[44.1 µM]
Cc1c(NC(=O)CCc2cc3n(n2)CCNC3)cccc1-c1nncn1C	-2.7%
O=C(NCCc1csc2nc(-c3ccc(F)cc3)nn12)c1cccc(C(F)(F)F)c1	49.3%[5.79 µM]
Cn1nccc1C(=O)N1C[C@@H](COCC2CC2)[C@H](c2ccccn2)C1	19.0%
CC(=O)NC1(C)CCCN(Cc2cccc(Nc3ccncc3)c2)C1 (stereo unspecified)	-23.2%[44.1 µM]
COc1ccc(C2=CC(c3ccccc3Cl)n3nc(-c4ccc(C)cc4)nc3N2)cc1 (stereo unspecified)	11.2µM*
CN1CCN(C[C@@H]2CN(C(=O)C3(c4ccccc4)CC3)C[C@@H]2CO)CC1	-7.2%
COc1ccc(-c2nc(CSCC(=O)N3CCN(c4ccc(OC)cc4)CC3)c(C)o2)cc1	-11.0%
CC(C)(C)OC(=O)N1CCC(c2c(C(=O)NCCN3CCOCC3)cnn2-c2cccc(Cl)c2)CC1	10µM*
CCOC(=O)c1cnc2ccccc2c1Nc1ccc(N2CCOCC2)cc1	27.8%
CCCNC(=O)C1CCC(Cn2c(=O)c3sccc3n(CC(=O)NCc3ccccc3)c2=O)CC1 (stereo unspecified)	-15.7%
O=C1NCN(Cc2ccc(Cl)cc2)C12CCN(Cc1cccc3ccccc13)CC2	-29.0%
O=C(Cn1cc(C(F)(F)F)ccc1=O)N1CCC2(CCCNC2=O)C1 (stereo unspecified)	-10.9%
Cc1ncc(S(C)(=O)=O)c(NCCn2nc(C)nc2C)n1	23.0%
O=C(CCC1CCCC1)N1CCC2(CC1)CC(N(Cc1ccccc1)C1CC1)CCO2 (stereo unspecified)	12.6µM*
SMILES	Pf Dd2 inh
COc1ccc(C(=O)N2CCC3(CC2)COc2ccccc2[S+](=O)([O-])N3)cc1	0.3%
COc1ccc(C(=O)N2CCCC(CO)CCNC(=O)CC2)c(OC)c1 (stereo unspecified)	-15.1%
Cc1cccc(-c2nc3cnccn3c2NCCC(=O)N2CCCCC2)c1	i
CCOc1ccc(C2c3[nH]c4ccccc4c3CCN2C(=O)CCC2CCCC2)cc1 (stereo unspecified)	-10.4%
Cc1cccc(CCNC(=O)c2cc3c(=O)[nH]c4ccc(C)cc4c3s2)c1	-17.2%
Cc1ccc(-n2c(C3CCN(C(=O)Cc4cccc(F)c4)CC3)n[nH]c2=O)cc1	-3.0%
COc1ccc(OC)c(NC(=O)c2c(NCc3ccc(C)o3)sc3c2CCC(C)C3)c1 (stereo unspecified)	11.2µM*
O=C1CCN(S(=O)(=O)c2ccccc2)CCCN(Cc2ccc3[nH]ccc3c2)CCN1	11.2µM*
C[C@H](C(=O)N(C)CCC#N)C1CC[C@@]2(C)Cc3sc(NC(=O)C4CC4)nc3[C@@H](C)[C@@H]2[C@H]1O (stereo partly specified)	-2.7%
Cc1nnc(NC(=O)CSc2nnc3c(n2)[nH]c2ccccc23)s1	-8.8%
Cc1ccc(C2Cn3nnc(C(=O)N4CCC(C(=O)NCc5cccs5)CC4)c3CO2)cc1 (stereo unspecified)	i
CC1=C[C@@H](CNC(=O)CC(C)(C)CC(=O)O)[C@H](C(C)C)C[C@H]1Cc1nc2ccc(C)cc2[nH]1	8.91µM*
CC1(C(=O)NCc2ccncc2)CCCc2cnc(Nc3ccccc3)nc21 (stereo unspecified)	-29.1%[44.1 µM]
O=C(c1ccncc1)N1CCC(Oc2cccc(F)c2)C1 (stereo unspecified)	-21.0%
Cc1ccc(C)c(C(=O)NCc2nnc3cc(-c4nc(C(C)C)no4)ccn23)c1	i
COc1ccc(CN2CCn3c(nnc3-c3ccncc3)C2)cc1	-0.8%
CCc1ccc(CSc2nc(-c3ccccc3OC)nc3c2Cc2c(CO)cnc(C)c2O3)cc1	3.16µM*
CC1=C[C@@H](CNC(=O)CC(C)(C)CC(=O)O)[C@H](C(C)C)C[C@H]1Cc1nc2ccncc2[nH]1	2.0%
COc1ccc(-c2cc(N3CCC(NC(=O)c4ccc(C#N)cc4)C3)n[nH]2)cc1 (stereo unspecified)	-6.2%
COc1cccc(NCc2nnc3n2CCCCC3)c1	42.8%
C#CCNC(=O)C1CCc2nnc(CNC(=O)Nc3cccnc3)n21 (stereo unspecified)	16.5%
CCOc1ccc(C(=O)c2cn(Cc3cccc(OC)c3)c3cc4c(cc3c2=O)OCO4)cc1	-27.1%
CC1CCN(C(=O)c2ccccc2OCC2CCCN(C(=O)c3ccncc3)C2)CC1 (stereo unspecified)	-0.4%
O=C(CCCc1ccccc1)N[C@@H]1CN(c2ccncn2)C[C@H]1CO	21.6%
CC(=O)NCCNC(=O)C1CCCN(S(=O)(=O)c2ccccc2)CCC(=O)NCC1 (stereo unspecified)	24.2%
SMILES	Pf Dd2 inh
CCN1C(=O)C2(CCN(S(=O)(=O)c3ccc(C)c(C)c3)CC2)c2ccccc21	i
CC1=C(C(=O)OC(C)C)C(c2ccccc2F)N2C(CC(=O)N3CCCC3)=CSC2=N1 (stereo unspecified)	i
CCc1noc(-c2ccn3c(CNC(=O)c4cc(Cl)ccc4F)nnc3c2)n1	-4.0%
CC(C)CC(=O)N1[C@@H]2CC[C@H]1CC(NC(=O)c1ccc(F)cc1)C2 (stereo partly specified)	-18.5%
COc1ccc(Cl)cc1S(=O)(=O)N1CCN(C(=O)c2cc(-c3ccc(Br)cc3)n[nH]2)CC1	10µM*
O=C(c1cc(-c2cccs2)[nH]n1)N1CCc2c(nc(-c3ccccc3)[nH]c2=O)C1	-3.9%
CCN(CC)[C@H]1[C@@H]2OC[C@@H](O2)[C@@H](NC(=O)Nc2cccc(OC)c2)[C@@H]1O	i
O=C(Cc1ccc(F)cc1)Nc1ccc2ncnc(N3CCCCC3)c2c1	-6.4%
COc1ccc(C(=O)N2CCCC2)c(OC2CCN(C(=O)c3ccn[nH]3)CC2)c1	-11.3%
Cn1cc([C@@H](NC(=O)c2scc3c2CCCC3)C2CC(O)C2)cn1 (stereo partly specified)	-1.1%
COc1ccc(CN2C=C(C(=O)OCc3noc(-c4ccc(C)cc4)n3)C(C)=NS2(=O)=O)cc1	11.2µM*
Cn1cc(CC(=O)N2CCCc3ncc(C(=O)NCCN4CCCC4)cc32)c2ccccc21	i
CCOc1ccc2nc(N(Cc3cccnc3)C(C)=O)sc2c1	i
CCC1=C(C(=O)OC)C(c2ccccc2)N2C(CC(=O)N(C)Cc3ccccc3)=CSC2=N1 (stereo unspecified)	-24.1%
COc1ccc(C(=O)NC(c2ccccc2Cl)c2cc(Cl)c3cccnc3c2O)cc1 (stereo unspecified)	3.55µM*
CCC(=O)N1CCc2cc(Br)cc(S(=O)(=O)CCC(=O)Nc3ccc(Cl)cc3)c21	5.01µM*
COCCN(Cc1ccco1)C(=O)c1cc2c(=O)[nH]c3ccc(C)cc3c2s1	i
COc1ccc(Nc2nc(-c3ccccc3)c3cc(Br)ccc3n2)cc1	-18.5%
COC(=O)CC[C@H]1CNC(=O)[C@@H]2[C@@H](CCN2C(=O)NC(C)C)N1C	4.8%[44.1 µM]
COc1ccc(NC(=O)c2ccc3c(c2)OCCN(c2ccccc2)C3)c(F)c1	10µM*
Cn1cnc(S(=O)(=O)N2CCCC(C(=O)Nc3ccc(F)cc3F)CCNC(=O)CC2)c1 (stereo unspecified)	-13.0%
CCCc1noc(-c2cccn3c(CNC(=O)Cc4ccccc4Cl)nnc23)n1	i
